Each structure is given as a SMILES string. Several values for one entry are separate records, joined by “and”; a condition that tells them apart may be missing. Equal values may be shown once. A structure can be active in one record and inactive in another. Activity calls are given as the source filed them. How the source made its calls: active means hit-call score of the fitted dose curve at least 0.9, where 1 is the maximum; inactive means score below 0.9.

Read-out in assay [1]: Urokinase-type plasminogen activator receptor (uPAR), PLAUR (gene 5329)
Nature of the assay: BSK_4H_uPAR: BioMAP Diversity Plus: 4H Assay for Urokinase-type plasminogen activator receptor (uPAR) Biomarker Activity (AID 2283030). The conditions noted are these: primary human endothelial cells (HUVEC); actives raise or lower the signal. In a few lines: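 Human umbilical vein endothelial cells in the 4H system, 24 h after chemical dosing. Cell-surface uPAR measured by ELISA, fitted in both directions versus DMSO; cytotoxicity checked by SRB total protein in parallel cultures.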

Read-out in assay [2]: Vascular endothelial growth factor receptor 2 (Homo sapiens) (UniProt P35968)
The experiment in a line: BSK_4H_VEGFRII: BioMAP Diversity Plus: 4H Assay for Vascular endothelial growth factor receptor 2 (VEGFR2) Biomarker Activity (AID 2283031).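 On AC50: cell-surface VEGFR2 protein level quantified by ELISA.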 The conditions noted are these: primary human endothelial cells (HUVEC); actives raise or lower the signal. In a few lines: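 Primary human umbilical vein endothelial cells (4H system), 24 h exposure; cell-surface VEGFR2 measured by ELISA. Bidirectional fitting versus DMSO; cytotoxicity checked in parallel by SRB total-protein staining.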

Read-out in assay [3]: Human Leukocyte Antigen - DR isotype (HLADR), HLA-DRA (gene 3122)
Nature of the assay: BSK_BE3C_HLADR: BioMAP Diversity Plus: BE3C Assay for Human Leukocyte Antigen - DR isotype (HLADR) Biomarker Activity (AID 2283032). Conditions: primary human bronchial epithelial cells; actives raise or lower the signal. In a few lines:
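ELISA read-out of HLA-DR on human lung bronchial epithelial primary cells, measured 24 h post-dosing. Both increases and decreases were scored relative to DMSO vehicle.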

Read-out in assay [4]: Vascular cell adhesion molecule 1 (VCAM1), VCAM1 (gene 7412)
Nature of the assay: BSK_4H_VCAM1: BioMAP Diversity Plus: 4H Assay for Vascular cell adhesion molecule 1 (VCAM1) Biomarker Activity (AID 2283033).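 On outcome: cell-surface VCAM-1 protein measured by ELISA.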 The conditions noted are these: primary human endothelial cells (HUVEC); actives raise or lower the signal. A digest of the protocol: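 ELISA read-out of VCAM-1 on human umbilical vein endothelium 24 hours after chemical dosing; gain or loss of signal was fitted relative to DMSO, with sulforhodamine B staining of parallel cultures flagging overt cytotoxicity.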

Read-out in assay [5]: Interferon-gamma inducible Protein 10 (IP10), CXCL10 (gene 3627)
The experiment in a line: BSK_BE3C_IP10: BioMAP Diversity Plus: BE3C Assay for Interferon-gamma inducible Protein 10 (IP10) Biomarker Activity (AID 2283034). The conditions noted are these: primary human bronchial epithelial cells; actives raise or lower the signal. A digest of the protocol:
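Chemical is dosed onto human lung bronchial epithelial primary cells, cultures are incubated 24 h, and IP-10 is then quantified by ELISA. Gain or loss of signal is fitted in both directions relative to DMSO.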

Read-out in assay [6]: Monokine induced gamma interferon (MIG), CXCL9 (gene 4283)
The experiment in a line: BSK_BE3C_MIG: BioMAP Diversity Plus: BE3C Assay for Monokine induced gamma interferon (MIG) Biomarker Activity (AID 2283035).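 On outcome: MIG protein measured by ELISA in BE3C cultures after 24 h of dosing.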 The conditions noted are these: primary human bronchial epithelial cells; actives raise or lower the signal. A digest of the protocol:
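ELISA read-out of MIG in human lung bronchial epithelial primary cultures, 24 h post-dosing. Bidirectional curve fit vs DMSO baseline.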

Read-out in assay [7]: Transforming growth factor beta 1 (TGFb1), TGFB1 (gene 7040)
The experiment in a line: BSK_BE3C_TGFb1: BioMAP Diversity Plus: BE3C Assay for Transforming growth factor beta 1 (TGFb1) Biomarker Activity (AID 2283036;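 on outcome: TGF-b1 protein level measured by ELISA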). The conditions noted are these: primary human bronchial epithelial cells; actives raise or lower the signal. In a few lines: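 Primary human lung bronchial epithelial cells; compound exposure 24 h; TGF-b1 by ELISA; bidirectional fit, DMSO baseline. Parallel SRB total-protein staining for cytotoxicity.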

Read-out in assay [8]: Plasminogen activator inhibitor-1 (PAI1), SERPINE1 (gene 5054)
Nature of the assay: BSK_BE3C_PAI1: BioMAP Diversity Plus: BE3C Assay for Plasminogen activator inhibitor-1 (PAI1) Biomarker Activity (AID 2283037). Conditions: primary human bronchial epithelial cells; actives raise or lower the signal. A digest of the protocol: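 Primary human lung bronchial epithelial cells; chemical dosing; 24 h; PAI-1 measured by ELISA; bidirectional fit referenced to DMSO as negative control.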

Read-out in assay [9]: urokinase plasminogen activator (uPA), PLAU (gene 5328)
Nature of the assay: BSK_BE3C_uPA: BioMAP Diversity Plus: BE3C Assay for urokinase plasminogen activator (uPA) Biomarker Activity (AID 2283038).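 On outcome: uPA protein level quantified by ELISA in cell cultures; uPA read one day after compound addition.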 Conditions: primary human bronchial epithelial cells; actives raise or lower the signal. A digest of the protocol:
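Primary human bronchial epithelial cells, uPA measured by ELISA 24 h after dosing. Bidirectional change relative to DMSO; cytotoxicity checked in parallel cultures by sulforhodamine B total-protein staining.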

Read-out in assay [10]: Urokinase-type plasminogen activator receptor (uPAR), PLAUR (gene 5329)
The experiment in a line: BSK_BE3C_uPAR: BioMAP Diversity Plus: BE3C Assay for Urokinase-type plasminogen activator receptor (uPAR) Biomarker Activity (AID 2283039).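 On outcome: cells exposed to compound for one day before measurement.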 Conditions: primary human bronchial epithelial cells; actives raise or lower the signal. A digest of the protocol: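 Human bronchial epithelial primary cells; chemical exposure 24 h; uPAR by ELISA; bidirectional fit vs DMSO control.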

In the case of `CS(C)(=O)=O`, the result in assay [1], in assay [2], in assay [3], in assay [4], in assay [5] and in [6] was inactive. For the same compound, the outcome in [7], in assay [8], in assay [9] and in assay [10] was inactive.

Broadly, the AC50 is the concentration giving half of the maximal activity seen. On to `O=C(O)C=C(C(F)(F)F)C(F)(F)F`, for which the result in assay [1], in assay [2], in assay [3], in assay [5], in assay [6] and in assay [8] was inactive. The result in assay [9] and in assay [10] was inactive. Further, in assay [4], the AC50 is 15.2 µM (active) and 5.95 µM (active).

`Cc1ccc(S(=O)(=O)OCC(F)(F)C(F)(F)C(F)(F)C(F)(F)C(F)(F)C(F)F)cc1`: in assay [1], the AC50 was 46 µM (active). Besides, the outcome in [1], in assay [2], in [3], in assay [4], in assay [5] and in [6] was inactive. The result in assay [8], in [9] and in assay [10] was inactive.

For the compound `O=C(Cl)C(F)(F)C(F)(F)C(F)(F)C(F)(F)C(F)(F)C(F)(F)C(F)(F)C(F)(F)F`, the outcome in assay [1], in [2], in [4] and in assay [8] was inactive. The half-maximal activity concentration (AC50) in assay [2] is 30 µM (active); in [3] it was 50 µM (active) and 48.6 µM (active) and 50.7 µM (active); in [5] it was 39.8 µM (active) and 36.6 µM (active) and 44.6 µM (active); in [6], 55.3 µM (active) and 46.6 µM (active) and 46.1 µM (active); in assay [9], 51.7 µM (active) and 48.2 µM (active) and 47.1 µM (active); in [10] it was 47.8 µM (active) and 53.7 µM (active) and 48.4 µM (active).

`N=C(N)C(F)(F)C(F)(F)C(F)(F)C(F)(F)C(F)(F)C(F)(F)C(F)(F)F`: the result in assay [1], in [2], in [3], in assay [5], in assay [6] and in [8] was inactive. Also, the outcome in assay [9] and in [10] was inactive. Moreover, the AC50 in assay [3] was 43.1 µM (active); in assay [4], 21.1 µM (active) and 44.1 µM (active); in assay [5], 48.6 µM (active).

Turning to `NC(=O)C(F)(F)C(F)(F)C(F)(F)C(F)(F)F`, the outcome in [1], in [2], in assay [3], in assay [4], in assay [5] and in assay [6] was inactive. Further, the outcome in assay [8], in [9] and in assay [10] was inactive. Also, the AC50 in assay [8] is 4.8 µM (active).

Take `FC(F)(F)C(F)(F)C(F)(F)C(F)(F)CCI`: the outcome in assay [1], in assay [2], in assay [3], in assay [4], in [5] and in [6] was inactive. Besides, the outcome in assay [8], in [9] and in assay [10] was inactive.

Regarding `C=CC(=O)OCC(F)(F)C(F)(F)C(F)(F)C(F)(F)COC(=O)C=C`, the AC50 was 57.8 µM (active) and 55.1 µM (active) in assay [1]; 9.64 µM (active) in assay [2]; 40.4 µM (active) and 42.4 µM (active) in [3]; 25.5 µM (active) and 24 µM (active) in assay [4]; 45.1 µM (active) and 45.8 µM (active) in assay [5]; 44.1 µM (active) and 46.5 µM (active) in assay [6]. Further, the AC50 in assay [9] is 8.4 µM (active) and 8.81 µM (active); in assay [10], 21.5 µM (active). Moreover, the result in assay [2], in assay [8] and in assay [10] was inactive.

In the case of `FC(F)(Br)C(F)(F)C(F)(F)C(F)(F)C(F)(F)C(F)(F)Br`, the result in assay [1], in assay [2], in assay [3], in assay [4], in assay [5] and in [6] was inactive. Further, the outcome in assay [8], in [9] and in assay [10] was inactive.

Take `OCC(F)(F)C(F)(F)C(F)(F)C(F)(F)C(F)(F)C(F)(F)F`: the AC50 in [1] was 47.8 µM (active); in assay [3] it was 41.7 µM (active); in assay [6], 45.1 µM (active) and 54.8 µM (active). Further, the outcome in assay [1], in assay [2], in [3], in [4], in assay [5] and in [8] was inactive. Also, the outcome in assay [9] and in assay [10] was inactive.

For the compound `CCN(CC)c1ccc2c(C)cc(=O)oc2c1`, the outcome in [1], in assay [2], in assay [3], in [4], in assay [5] and in [6] was inactive. For the same compound, the result in assay [7], in assay [8], in assay [9] and in [10] was inactive.

Consider `O=C(O)C(F)(F)C(F)(F)C(F)(F)C(F)(F)C(F)(F)C(F)(F)C(F)(F)C(F)(F)C(F)(F)C(F)(F)C(F)(F)C(F)(F)C(F)(F)F`, for which the result in assay [1], in [2], in assay [3], in [4], in assay [5] and in assay [6] was inactive. In addition, the outcome in assay [8], in assay [9] and in assay [10] was inactive. Also, the AC50 in [2] is 0.932 µM (active).

As for `FC(F)(I)C(F)(F)C(F)(F)C(F)(F)I`, the AC50 was 50.3 µM (active) and 57.1 µM (active) in assay [1]; 18.7 µM (active) and 45.2 µM (active) in [2]; 49.2 µM (active) and 46.2 µM (active) and 46.8 µM (active) in assay [3]; 22.9 µM (active) and 53.8 µM (active) and 54.1 µM (active) in [4]; 58.2 µM (active) and 46.9 µM (active) and 54.8 µM (active) in [5]; 48.9 µM (active) in [6]. The AC50 in assay [8] was 50.8 µM (active); in assay [10] it was 51.1 µM (active) and 47.9 µM (active). The outcome in assay [1], in assay [2], in assay [6], in assay [8], in [9] and in assay [10] was inactive.

Take `CCCCCCCCCCCCCCCC[N+](C)(C)Cc1ccccc1`: the AC50 in assay [1] is 5.78 µM (active); in assay [2], 38.8 µM (active); in [3], 2.19 µM (active); in assay [4], 1.78 µM (active); in assay [5] it was 2.47 µM (active); in assay [6] it was 10 µM (active). Moreover, the AC50 is 20 µM (active) in assay [7], 20 µM (active) in assay [8], 13.2 µM (active) in assay [9] and 9.42 µM (active) in assay [10].

Turning to `FC(F)(F)C(F)(F)C(F)(F)CI`, the outcome in assay [1], in assay [2], in [3], in assay [4], in [5] and in assay [6] was inactive. Also, the outcome in [8], in [9] and in assay [10] was inactive.

Take `O=C(O)C(F)(F)C(F)(F)OC(F)(F)F`: the result in assay [1], in assay [2], in assay [3], in [4], in assay [5] and in [6] was inactive. For the same compound, the outcome in assay [8], in [9] and in [10] was inactive. In addition, the AC50 in assay [2] is 2.45 µM (active).

Turning to `CC(CCl)OP(=O)(OC(C)CCl)OC(C)CCl` (stereo not drawn), the outcome in assay [1], in [2], in assay [3], in assay [4], in [5] and in assay [6] was inactive. In addition, the result in [7], in assay [8], in assay [9] and in assay [10] was inactive.
